# Shown are actives, neighbours in structure and some others; about 4.1% of the full set was active somewhere.
# GDH-TPI inh: GDH-TPI coupled enzyme inhibition counter-screen; GDH-TPI coupled enzyme counterscreen, NADH absorbance; inhibition, % at 4.8 µM; 360,000 tested, 1.2% active; in the data active = inhibition above about 30%;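 note: 0% = DMSO wells and 100% = wells lacking the enzyme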
# RecA splice inh: inhibitors of M. tuberculosis RecA intein splicing | 290,000 tested, 0.75% active | AID 2221 | cell-free RecA intein splicing, fluorescence | inhibition, % (no concentration beside the values) | P9WHJ3; in the data active = inhibition above about 30%;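 note: 0% = vehicle wells and 100% = reference inhibitor control wells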
# UGM FP inh: Mtb UDP-galactopyranose mutase inhibition. purified UGM, fluorescence polarization probe displacement. 320,000 tested, 0.06% active. AID 504406. inhibition, % at 10 µM. P9WIQ1; in the data active = inhibition above about 10%, passing the limit was not always enough
# Vc quorum ag: inducers of Vibrio cholerae quorum light production without autoinducers; V. cholerae BH1578 lux reporter, luminescence, 6 h; activation, % at 18.7 µM; 350,000 tested, 0.16% active; AID 588436; in the data active = activation mostly above about 9.7%, no sharp cut-off
# FBA Mtb inh: inhibitors of M. tuberculosis fructose-bisphosphate aldolase | P9WQA3 | purified M. tuberculosis FBA, fluorescence read-out | inhibition, % at 1 µM | 360,000 tested, 2.3% active | AID 588726; in the data active = inhibition above about 27%;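 note: 0% = vehicle and 100% = reference inhibitor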
# Rv3671c protease: Rv3671c (M. tuberculosis) protease inhibition; P9WHR9; inhibition, % at 5.96 µM; 320,000 tested, 0.048% active; AID 2606; in the data active = inhibition above about 38%;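 note: extracellular domain of Rv3671c used as enzyme; 0% = enzyme with DMSO and 100% = no enzyme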
# Target sequence (P9WHR9 whole entry, looked up, the tested form may be a part): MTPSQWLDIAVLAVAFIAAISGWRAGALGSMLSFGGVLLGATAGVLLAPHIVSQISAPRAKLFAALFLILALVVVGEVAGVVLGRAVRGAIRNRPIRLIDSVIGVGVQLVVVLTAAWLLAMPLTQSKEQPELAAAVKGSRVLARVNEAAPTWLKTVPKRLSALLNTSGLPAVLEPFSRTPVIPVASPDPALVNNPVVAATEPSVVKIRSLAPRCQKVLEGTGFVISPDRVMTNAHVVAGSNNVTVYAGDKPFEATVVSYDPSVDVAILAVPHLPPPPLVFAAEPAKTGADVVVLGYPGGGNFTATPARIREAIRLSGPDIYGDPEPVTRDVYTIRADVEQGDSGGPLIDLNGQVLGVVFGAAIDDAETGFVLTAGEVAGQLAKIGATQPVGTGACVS
# An asterisk follows results filed as active; i = inactive; x = no result given; + = active, no number.
SMILES,GDH-TPI inh,RecA splice inh,UGM FP inh,Vc quorum ag,FBA Mtb inh,Rv3671c protease
O=C(Nc1ccc(F)cc1)Nc1nnc(Cc2ccccc2F)s1,2,x,3,-1,1,-17
Cn1c(=O)c2cc(NC(=S)NC3CCCCC3)ccc2n1Cc1cccc(C(F)(F)F)c1,2,x,x,0,16,x
COc1ccccc1N1CCN(C(=O)/C=C/c2ccc3c(c2)OCO3)CC1,43*,2,-2,-1,1,-6
CCCC(=O)NC(c1ccc(OCC)cc1)c1ccc(OC)c(OC)c1 (configuration not stated),10,2,1,i,156*,2
O=C(Nc1cccc(-c2nc3cccnc3s2)c1)c1ccco1,6,0,-1,i,1,-11
N#Cc1cc(C#N)c(N2CCN(c3ccccn3)CC2)nc1N,32*,-2,1,i,0,0
Cc1oc2c(O)c(O)ccc2c(=O)c1-c1ccc(Cl)cc1,15,-5,-1,i,-2,4
Cc1cccc(C(=O)NCCC(=O)NCc2ccccc2F)c1,-9,x,1,-1,-2,11
CC1=CS/C(=C(/C#N)C(=O)NCc2ccco2)N1c1ccccc1,51*,-5,2,0,-1,2
Cc1cnnn1-c1ccc(C(=O)CCl)cc1,1,52*,-2,0,1,-8
CCOC(=O)C1=C(C)N=c2sc(=Cc3ccc(OCC(=O)O)cc3)c(=O)n2C1c1ccc(SC)cc1 (configuration not stated),21,x,x,0,-3,x
CCC(CC)C(=O)Nc1ccc(-c2cn3cccnc3n2)cc1,25,-1,-2,i,+,-3
CC(C)(C)c1ccc(C2C(C#N)=C(N)Oc3n[nH]c(-c4cccnc4)c32)cc1 (configuration not stated),11,6,0,i,3,-26
Cc1ccc2[nH]c(=O)c3cc(C(=O)NCC4CCCO4)sc3c2c1 (configuration not stated),19,-5,-2,0,25,-8
O=[N+]([O-])c1ccc(-c2ccc(/C=N/n3cnnc3)o2)c(Br)c1,26,6,1,2,-4,-4
CC(=O)C[C@H](O)CC(=O)[C@H]1OC(=O)CCCCCCCCc2ccccc21,-9,x,-2,i,0,-3
CC(C)(C)OC(=O)N(CCc1ccccc1)Cc1ccc(OCc2cccc(NC(=O)/C=C/c3ccccc3)c2)cc1,36*,x,x,i,2,x
C[C@H](CO)N1C[C@H](C)[C@@H](CN(C)C(=O)NC2CCCCC2)Oc2ccc(NC(=O)Cc3ccccc3)cc2C1=O,3,x,1,i,-2,-10
Cc1nc2ccc(NC(=O)C3(C)CCCN(C(C)C)C3)cc2o1 (configuration not stated),5,x,x,-1,1,x
NC1=NC(=O)/C(=C/c2cccs2)S1,32*,x,-2,i,-2,0
COc1cc(C=C2C(=O)NC(=O)NC2=O)ccc1O,32*,1,-3,i,1,-10
CC(=O)c1cccc(Nc2cc(C)nc3ccccc23)c1,32*,-6,7,0,-6,5
CCOP(=O)(OCC)c1nc(-c2cccc3ccccc23)oc1NCc1ccccc1,10,x,0,-1,+,5
COc1ccc(C(=O)NCCCn2ccnc2)cc1[N+](=O)[O-],32*,1,2,-1,5,5
Cc1noc(C)c1COc1ccc(C(=O)N2CCC(C(N)=O)CC2)cc1,1,x,1,0,-2,0
SMILES,GDH-TPI inh,RecA splice inh,UGM FP inh,Vc quorum ag,FBA Mtb inh,Rv3671c protease
CC(=O)OCC(=O)[C@@]12OC(C)(C)O[C@@H]1C[C@H]1[C@@H]3C[C@H](F)C4=CC(=O)C=C[C@]4(C)[C@@]3(F)[C@@H](O)C[C@@]12C,x,-1,-1,21*,x,-2
COc1ccccc1NC(=O)C(=O)NCCC1CCCCN1S(=O)(=O)c1cccs1 (configuration not stated),2,6,-2,0,1,-10
Cc1cc(N2CCN(C)CC2)nc2ccc(NC(=O)CCC(=O)NCCC3=CCCCC3)cc12,1,x,1,-1,6,-5
O=S(=O)(NC1CCN(S(=O)(=O)c2ccc3c(c2)OCCO3)C1)c1c(F)cccc1F (configuration not stated),-6,x,0,2,0,-9
Cc1c(/C=N\NC(=O)c2ccc([N+](=O)[O-])cc2)cnn1C,7,-3,5,0,-1,15
O=C(Nc1cc(SCCO)cc([N+](=O)[O-])c1)c1ccco1,8,-2,3,0,-2,-2
Cc1cccc(NC(=O)c2cccnc2Oc2ccccc2)c1C(=O)O,3,0,1,-8,3,-3
CCOC(=O)C(=CNc1cc(OC)ccc1-n1cccc1)C(=O)OCC,36*,2,0,0,13,0
Cc1cccn2c(=O)c3cc(C(=O)NC4CCCC4)c(=N)n(CCCN4CCOCC4)c3nc12,-1,i,4,0,141*,1
COc1nc2ccccc2nc1N1CC1,x,x,x,x,29*,x
COc1ccccc1OCCN1CSC(=S)N(C)C1,-4,18,0,0,1,0
CCn1c(SCC(=O)Nc2ccc(OC)c(S(=O)(=O)N3CCCCC3)c2)nnc1C1CC1,1,x,x,i,1,x
O=C(CN1c2cccc3cccc(c23)S1(=O)=O)NCCc1ccc(F)cc1,12,x,2,-2,4,-10
COc1cc(/C=N/NC(=O)c2c(C)nc3ccc(Cl)cn23)cc(OC)c1OC,36*,0,0,0,-1,x
c1ccc2oc(-c3ccc4c(c3)CNCc3cnnn3-4)cc2c1,x,x,x,x,+,x
O=C(O)c1ccc(N/N=C/c2cc3cc4c(cc3nc2Cl)OCCO4)cc1,39*,-7,-2,i,8,-3
CC1(C)Cc2ccccc2-c2nc(NCCCO)n(-c3ccccc3)c(=O)c21,6,-1,-1,0,198*,1
CC(C)=CC(O)C/C(C)=C/COc1ccc2ccc(=O)oc2c1 (configuration not stated),17,-1,1,-1,83*,8
CCOc1ccccc1NC(=O)CCCc1ccc(OC)c(C)c1,1,3,-2,0,-2,1
COc1ccc(/C=C2\Oc3cc(OC(=O)N4CCOCC4)ccc3C2=O)c(OC)c1,31*,-7,3,-1,-4,-7
COc1ccc(C2=Nn3c(nnc3-c3ccccn3)SC2)cc1OC,35*,2,2,i,0,11
COc1ccc(NC(=O)CN(c2ccccc2C)S(C)(=O)=O)c(OC)c1,3,-1,1,1,0,-1
Cc1ccsc1CN(C)C(=O)c1ccc(Oc2ccccc2)cc1,7,18,-1,0,3,-10

# Bioassay records as filed in PubChem.
